HEK293 tox – cytotoxicity in counter-screen for GLP-1R inverse agonists | HEK293 cAMP-luciferase reporter cells, luminescence, 24 h | Potency, µM (titrated, usually from 38.3 µM), for the others: at the top dose activity change, negative = inhibition, most hits filed as inhibitors | hit rate 0.13% among 410,000;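 also: loss of luciferase light is scored as toxicity; % is scaled to controls: 0 for no effect and ±100 for the full control effect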
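A 23 nL compound transfer followed 12 hours of cell culture at 37 deg C; exposure then lasted 24 hr. Luciferase assay detection reagent was dispensed and plates read for luminescence after a 12 min room-temperature wait.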
RGS4 inhibitor – inhibitors of human regulator of G protein signaling 4; hit rate 0.039% among 390,000; P49798; AID 504845; Transcreener GDP fluorescence polarization, RGS4-accelerated GTP hydrolysis; Potency, µM (highest dose often 114 µM), inactives show at the highest dose activity change, negative = inhibition, hits mostly inhibitors; also: % is scaled to controls: 0 for no effect and ±100 for the full control effect; nearly all actives have a fitted effect of over 75% in size
Target sequence (P49798 whole entry, looked up): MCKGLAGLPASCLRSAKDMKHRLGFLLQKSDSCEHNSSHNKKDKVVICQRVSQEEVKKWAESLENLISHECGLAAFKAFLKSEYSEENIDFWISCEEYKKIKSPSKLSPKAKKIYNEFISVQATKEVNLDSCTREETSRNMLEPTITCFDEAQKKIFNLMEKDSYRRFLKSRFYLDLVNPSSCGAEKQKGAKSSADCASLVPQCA
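MLSMR compounds (23 nl, pin-transferred) preincubated 10 min at room temperature with a 500nM (2x) first reagent, then RGS4 at 900nM (2x) plus Transcreener GDP mix added; fluorescence polarization (620/688 nm) read before and after 90 min at 30 °C.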
GCN5L2 inh – GCN5L2 (KAT2A) acetyltransferase inhibition | Q92830 | AID 504327 | hit rate 0.21% among 390,000 | GCN5L2 HAT assay, ThioGlo1 CoA-SH fluorescence | Potency, µM (series often up to 58.9 µM), for the others: at the top dose activity change, negative = inhibition, actives largely listed as inhibitors; also: % is scaled to controls: 0 for no effect and ±100 for the full control effect
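Preincubate 20nM GCN5L2 with compound 15 min, RT → add 50uM ThioGlo1 + 75uM H3(1-25) + 70uM acetyl-CoA → read fluorescence 0 and 20 min. Primary qHTS; fluorescent artifacts likely.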
GLP-1R agonist – activates the human GLP-1 receptor. P43220. HEK293 GLP-1R CRE-luciferase, luminescence, 4-6 h; cells express a hypersensitive GLP-1R form. Potency, µM (series often up to 45.6 µM), for inactives: at the highest dose activation, hits mostly activators. hit rate 0.007% among 380,000; also: % of control where 0% means no effect
Target sequence (P43220 whole entry, looked up): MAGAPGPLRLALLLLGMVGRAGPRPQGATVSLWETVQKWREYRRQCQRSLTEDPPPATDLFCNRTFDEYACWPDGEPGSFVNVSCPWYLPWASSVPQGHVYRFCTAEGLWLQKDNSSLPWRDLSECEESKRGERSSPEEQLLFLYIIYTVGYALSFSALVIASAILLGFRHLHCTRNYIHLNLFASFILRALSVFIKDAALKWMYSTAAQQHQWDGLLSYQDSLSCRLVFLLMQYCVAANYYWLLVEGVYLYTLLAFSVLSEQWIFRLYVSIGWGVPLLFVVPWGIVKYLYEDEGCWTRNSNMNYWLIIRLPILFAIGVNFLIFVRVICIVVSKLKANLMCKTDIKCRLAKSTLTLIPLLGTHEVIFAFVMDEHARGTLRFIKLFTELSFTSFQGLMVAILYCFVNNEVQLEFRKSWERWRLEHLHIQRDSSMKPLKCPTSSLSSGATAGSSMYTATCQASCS
PTHR1 agonist – activates the human parathyroid hormone receptor PTHR1 | Potency, µM (series often up to 115 µM), inactives show top-dose activation, actives largely listed as activators | Q03431 | HEK293 GP2 PTHR1 cells, GloSensor cAMP luminescence, 1 h | hit rate 0.075% among 410,000 | AID 743266; also: nearly all actives have a fitted effect of over 55% in size
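HEK-293-derived GP2 cells expressing PTHR1 and a GloSensor cAMP reporter, 3,000/well, plated overnight, given luciferin plus IBMX (each 0.5 mM as added) for 1 h at 37 °C, then compound for 1 h at 37 °C. Luminescence was read after 15 min at room temperature.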
GLP-1R inv ag – GLP-1 receptor (human) inverse agonism; HEK293 GLP-1R CRE-luciferase, luminescence, 24 h; GLP-1R form is constitutively active; Potency, µM (series often up to 38.3 µM), for the others: at the highest dose activity change, negative = inhibition, hits mostly inhibitors; hit rate 1.6% among 410,000; AID 624417; also: % is scaled to controls: 0 for no effect and ±100 for the full control effect; nearly all actives have a fitted effect of over 55% in size
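qHTS in 1536-well format: reporter HEK293 cells expressing constitutive GLP-1R activity in DMEM + 10% Nu serum, 24 hr with compounds at 37 deg C, luminescence read after 12 min with detection reagent.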
Active calls of the source: *; [ ] = remark or other dose. An excerpt weighted towards active compounds, which were near 1.8% of everything screened. Calls follow the shape of the dose curve; as a rule, active = well fitted curve in the direction sought with a large enough effect; inconclusive = small, poorly fitted or top-dose-only effect, or another doubt; inactive = no such curve, though single readings can be large; an effect the other way counts as inactive or inconclusive. Potency is read from the fitted curve at half-maximal effect.

For O=C(CNc1ccc(Br)cc1)NC(=O)NC1CCCCC1 the results were HEK293 tox -0.3%, RGS4 inhibitor -9.4%, GCN5L2 inh -11.1%, GLP-1R agonist 2.0%, PTHR1 agonist -2.5% and GLP-1R inv ag inconclusive.
Cc1ccc(Cn2c(C3CCCN3c3nc(C)cs3)nc3cc(C(F)(F)F)ccc32)cc1 (stereo not given) was read as HEK293 tox -27.4%, RGS4 inhibitor -28.8%, GCN5L2 inh -6.6%, GLP-1R agonist -0.4%, PTHR1 agonist inactive and GLP-1R inv ag 10µM*.
`O=C(c1ccoc1)N1CCN(c2cc(-c3cccnc3)nc3cc(-c4cccc(Cl)c4)nn23)CC1` gave HEK293 tox 4.4%, GLP-1R agonist -3.1%, PTHR1 agonist inactive and GLP-1R inv ag -32.2%.
Screening O=C(NCc1ccccc1)c1cc(C2COCCN2C(=O)C2CC2)on1 (stereo not given) returned HEK293 tox 6.6%, GLP-1R agonist 2.2%, PTHR1 agonist 11.3% and GLP-1R inv ag 8.2%.
For N#CC(C#N)=NNc1ccc(S(=O)(=O)N2CCCCC2)cc1 the results were HEK293 tox inconclusive, RGS4 inhibitor inconclusive, GCN5L2 inh -14.1%, GLP-1R agonist -51.2%, PTHR1 agonist -22.1% and GLP-1R inv ag 1.26µM*.
For Cc1ccc(C(=O)NCCc2cccs2)cc1 the results were HEK293 tox 2.6%, RGS4 inhibitor 10.5%[11.4 µM], GCN5L2 inh -3.3%, GLP-1R agonist -3.4%, PTHR1 agonist -45.0% and GLP-1R inv ag 5.01µM*.
`CCOc1ccc(-c2nnc(-c3ccccc3)o2)cc1` gave HEK293 tox -2.8%, RGS4 inhibitor -29.9%, GCN5L2 inh -18.7%, GLP-1R agonist -12.6%, PTHR1 agonist -71.1%[57.5 µM] and GLP-1R inv ag 5.01µM*.
For O=C(NCc1ccc(F)cc1)C1CCN(S(=O)(=O)c2ccc(Br)s2)CC1 the results were HEK293 tox -6.8%, RGS4 inhibitor -3.9%, GCN5L2 inh -3.7%, GLP-1R agonist 6.1%, PTHR1 agonist -13.1% and GLP-1R inv ag 10µM*.
For CCCC(NC(=S)NCC1CCCO1)C12CC3CC(CC(C3)C1)C2 (stereo not given) the results were HEK293 tox inconclusive, RGS4 inhibitor -4.9%, GCN5L2 inh -5.4%, GLP-1R agonist 13.0%, PTHR1 agonist inactive and GLP-1R inv ag 5.62µM*.
Screening C=CC[C@H](CC(=O)N(CCO)Cc1ccccc1)C(=O)N[C@H](C)COC(=O)[C@@H](CC=C)Cc1ccc(F)cc1 returned HEK293 tox 3.5%, RGS4 inhibitor 7.7%, GCN5L2 inh -5.3%, GLP-1R agonist 10.6%, PTHR1 agonist -49.3% and GLP-1R inv ag 11.2µM*.
CCCCNC(=O)c1ccc2c(c1)N(CC)C(=O)c1ccccc1S2 was read as HEK293 tox -3.6%, RGS4 inhibitor -19.5%, GCN5L2 inh 0.8%, PTHR1 agonist -60.1% and GLP-1R inv ag inconclusive.
Screening CC1=NN(C(=O)c2ccccc2)C(O)(c2ccc(Br)cc2)C1 (stereo not given) returned HEK293 tox -18.9%, RGS4 inhibitor -6.3%, GCN5L2 inh -0.7%, GLP-1R agonist 8.9%, PTHR1 agonist -4.5% and GLP-1R inv ag 3.98µM*.
For Cc1ccc(NS(=O)(=O)c2ccc3c(c2)NC(=O)CO3)cc1C the results were HEK293 tox -8.8%, RGS4 inhibitor -5.7%, GCN5L2 inh -13.8%, GLP-1R agonist -3.1%, PTHR1 agonist inactive and GLP-1R inv ag inconclusive.
Screening Cc1cccc(-n2nnc(-c3nc(-c4ccccc4)no3)c2N)c1C returned HEK293 tox 2.1%, RGS4 inhibitor -6.8%, GCN5L2 inh 1.7%, PTHR1 agonist 19.1% and GLP-1R inv ag 31.2%.
For C[C@H]1CN([C@@H](C)CO)C(=O)Cc2cc(NC(=O)C3CC3)ccc2O[C@H]1CN(C)Cc1ccc(Oc2ccccc2)cc1 the results were HEK293 tox -7.9%, RGS4 inhibitor -3.1%, GCN5L2 inh -10.7%, GLP-1R agonist -3.0%, PTHR1 agonist -8.1% and GLP-1R inv ag 10µM*.
`C/C(=N\NC(=S)NCc1ccccc1)c1ccc2c(c1)OCCO2` gave HEK293 tox inconclusive, RGS4 inhibitor -7.8%, GCN5L2 inh -11.0%, GLP-1R agonist inconclusive, PTHR1 agonist -27.7% and GLP-1R inv ag 10µM*.
CC(=NNC(N)=S)c1ccc2cc3c(cc2c1)OCO3 was read as HEK293 tox inconclusive, GLP-1R agonist 18.5%, PTHR1 agonist -15.9% and GLP-1R inv ag 2.82µM*.
O=C(O)c1ccccc1NC(c1ccccc1)c1ccc(Cl)cc1 (stereo not given) was read as HEK293 tox -10.6%, RGS4 inhibitor 1.9%, GCN5L2 inh 0.5%, GLP-1R agonist 5.1%, PTHR1 agonist inactive and GLP-1R inv ag 11.2µM*.
`O=C(Cc1coc2cc3c(cc12)CCC3)NCC1(N2CCCCC2)CCCCC1` gave HEK293 tox inconclusive, RGS4 inhibitor 23.4%, GCN5L2 inh -2.7%, GLP-1R agonist 8.8%, PTHR1 agonist inactive and GLP-1R inv ag 10µM*.
`Cc1cc2c(SCC(=O)NC3CCCC3)ncnc2s1` gave HEK293 tox 7.2%, RGS4 inhibitor 7.5%, GCN5L2 inh -3.3%, GLP-1R agonist 11.0%, PTHR1 agonist inactive and GLP-1R inv ag 6.2%.
Oc1cccc(/C=N/Nc2cc(N3CCOCC3)nc(N3CCOCC3)n2)c1 was read as HEK293 tox 8.5%, RGS4 inhibitor -13.2%, GCN5L2 inh -5.4%, GLP-1R agonist -0.7%, PTHR1 agonist inactive and GLP-1R inv ag 3.55µM*.
For COC(=O)c1cccc(CN2C(=O)C(C)Sc3cc(Cl)ccc32)c1 (stereo not given) the results were HEK293 tox 23.3%, GLP-1R agonist 6.1%, PTHR1 agonist -49.8% and GLP-1R inv ag inconclusive.
`c1ccc(-n2cc(CN3CCCC3)c(-c3ccc4c(c3)OCO4)n2)cc1` gave HEK293 tox -5.9%, RGS4 inhibitor -0.8%, GCN5L2 inh -0.5%, GLP-1R agonist -0.8%, PTHR1 agonist -4.3% and GLP-1R inv ag inconclusive.
`CC1(C)C2CC=C(/C=N/NC(=S)Nc3cccnc3)C1C2` (stereo not given) gave HEK293 tox -21.0%, RGS4 inhibitor 0.2%, GCN5L2 inh -16.2%, GLP-1R agonist 9.2%, PTHR1 agonist -2.8% and GLP-1R inv ag 1.3%.
Screening O=C(COc1ccc(Cl)cc1)Nc1ccc(-c2nc3ccccc3s2)c(O)c1 returned HEK293 tox 14.9%, RGS4 inhibitor 3.2%, GCN5L2 inh 24.1%, PTHR1 agonist -34.5% and GLP-1R inv ag inconclusive.

Bioassay records (PubChem)
